# Values joined by “and” are separate entries in the source; they are usually repeats but may differ in a detail not shown here. Equal values may be shown once. The source holds several records for some structures; these can differ, active in one and inactive in another. Active and inactive are the calls of the source. Unless noted, no stated cut-off is given here; in the data, active means inhibition above about 80%; inactive means the rest.
# What was measured:
# [1] = compounds altering viability of human ES cells (AID 493140; call rule not given here;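 further: cells exposed to compounds for four days before counting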); details: human embryonic stem cell survival screen; stronger effect = higher value
# [2] = P. berghei load reduction in hepatocytes – cell-based, HepG2, luciferase luminescence, HepG2 viability, primary screen (AID 624349; in the data active means parasite load remaining mostly below about 12%, no sharp cut-off; inactive means mostly above about 10%;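 further: 100% = mean of DMSO negative control wells on the same plate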); details: P. berghei liver stage in HepG2, luciferase luminescence, concentration not given here; parasite load remaining: stronger effect = lower value; viability: measured here: HepG2 viability without parasites
# [3] = viability loss with induced miR-34 in A549 – imaging, A549 dox-inducible miR-34, nuclei and caspase counts, primary screen (AID 1347080;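 active means compounds whose cell count with miR-34 switched on is under 0.7 times the count with it off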); details: A549 miR-34 inducible, Hoechst nuclei count, 48 h
# [4] = MELAS cybrid and Rieske KO viability enhancers – cell-based, MELAS cybrids, Rieske KO mouse fibroblasts, CellTiter-Glo, primary screen (AID 1508586;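 active means mean z-score across replicates of 1.96 or higher in either the MELAS or the Rieske mutant cell line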;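 further: z relative to plate mean and SD of compound and empty wells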); details: low glucose
# [5] = growth inhibition, single agent or in combination, cell-based, chromothripsis tumors, cisplatin or BGB combos (AID 1671449); details: LFS_MB_P medulloblastoma cells;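 further: cells exposed for 96 hours; 0% = vehicle DMSO and 100% = killing by high DMSO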
# [6] = growth inhibition, single agent and combos, cell-based, chromothripsis tumors, cisplatin or BGB combos (AID 1671450); details: HDN33 neuroblastoma cells, stronger effect = higher value;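 further: cells exposed to compound for four days; 0% = vehicle DMSO and 100% = cell killing by high DMSO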
# [7] = growth inhibition, single agents and combos, ICB984, cell-based, cisplatin or BGB combos, synergistic combos for chromothripsis tumors (AID 1671451; call rule not given here;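 further: cells exposed for 96 hours before readout; 0% = vehicle DMSO and 100% = killing by high DMSO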); details: ICB984 medulloblastoma cells, drug combinations, stronger effect = higher value
# [8] = growth inhibition, single agents and combos, LFS_MB_1R, cell-based, cisplatin or BGB combos, synergistic combos for chromothripsis tumors (AID 1671452); details: LFS_MB_1R medulloblastoma cells, stronger effect = higher value;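 further: cells exposed for 96 hours before readout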
# [9] = growth inhibition, single agents and combos, HTB85, cell-based, BGB or cisplatin IC20 combos, synergistic combos for chromothripsis tumors (AID 1671453); details: HTB85 osteosarcoma cells, drug combinations, stronger effect = higher value;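 further: cells exposed for 96 hours before readout; 0% = vehicle DMSO and 100% = high DMSO killing control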
# [10] = growth inhibition, single agents and combos, CRL2098, cell-based, BGB or cisplatin IC20 combos, synergistic combos for chromothripsis tumors (AID 1671454); details: CRL2098 osteosarcoma cells, drug combinations, stronger effect = higher value;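 further: cells exposed for 96 h before readout; 0% = vehicle DMSO and 100% = killing by high DMSO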
# [11] = growth inhibition, single agents and combos, HD-MB03, cell-based, BGB or cisplatin IC20 combos, synergistic combos for chromothripsis tumors (AID 1671455; in the data active means inhibition above about 83%;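 further: 0% = vehicle DMSO and 100% = high DMSO as cytotoxic control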); details: HD-MB03 medulloblastoma cells, stronger effect = higher value
# [12] = growth inhibition, single agents and combos, UWB1.289, cell-based, BGB or cisplatin combos, synergistic combos for chromothripsis tumors (AID 1671456); details: UWB1.289 ovarian carcinoma cells, stronger effect = higher value;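 further: cells exposed to compound for four days; 0% = vehicle DMSO and 100% = killing by high DMSO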
# [13] = growth inhibition, single agents and combos, LFS_MB_2R, cell-based, cisplatin combos, synergistic combos for chromothripsis tumors (AID 1671457); details: LFS_MB_2R medulloblastoma cells, stronger effect = higher value;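 further: cells exposed to compound for four days before readout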
# [14] = growth inhibition, MDA-MB-436, cell-based, BGB or cisplatin combos, synergistic combos for chromothripsis tumors (AID 1671458; call rule not given here;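 further: cells exposed for 96 hours; 0% = vehicle DMSO and 100% = killing by high DMSO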); details: MDA-MB-436 breast carcinoma growth inhibition, drug combinations, stronger effect = higher value
# [15] = UWB1.289_BRCA1 ovarian cancer growth, cell-based, BGB or cisplatin combinations (AID 1671459); details: UWB1.289 BRCA1 ovarian carcinoma, drug combinations, stronger effect = higher value
# [16] = drug combination toxicity in non-malignant astrocytes – cell-based, BGB or cisplatin IC20 combos, cytotoxicity control for chromothriptic childhood tumor combination screen (AID 1671460); details: Human astrocytes, viability inhibition, drug combinations, at 0.5 µM, stronger effect = higher value;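 further: cells exposed to compounds for 96 hours before viability readout; 0% = vehicle and 100% = killing control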
# [17] = BT084 cell growth, single and combined drugs, ICGC_MB145, cisplatin and BGB IC40 combos (AID 1671461); details: BT084 medulloblastoma cells, drug combinations, at 0.5 µM, stronger effect = higher value;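 further: cells exposed to drugs for 96 hours; 0% = vehicle DMSO and 100% = high DMSO full killing control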
# [18] = stronger effect = lower value, cell number ratio, induced over uninduced
# [19] = measured here: relative caspase fold change +Dox/-Dox
# [20] = measured here: total cells with miR-34 induction, stronger effect = lower value
# [21] = measured here: total cells without miR-34 induction
# [22] = MELAS cybrid survival, CellTiter-Glo 48 h, stronger effect = higher value
# [23] = Rieske KO mouse fibroblast survival, CellTiter-Glo 72 h
# [24] = measured here: combination with BGB IC40, at 0.05 µM
# [25] = measured here: combination with cisplatin, at 0.5 µM
# [26] = measured here: combination with cisplatin, at 5 µM
smiles,measurement,setting,value
CC(=O)N(CC(C)C(=O)O)c1c(I)cc(I)c(N)c1I (centres undefined),survival,[1],3.33 (inactive)
same,parasite load remaining,[2],76.2% (inactive)
same,viability,[2],95.9%
same,fold change,[3]; [18],0.901 (inactive)
same,fold change,[3]; [19],1.42
same,cell count,[3]; [20],9460
same,cell count,[3]; [21],10500
same,z-score,[4]; [22],0.846 (inactive)
same,z-score,[4]; [23],0.109
COc1ccc(CC(N)C(=O)NC2C(CO)OC(n3cnc4c(N(C)C)ncnc43)C2O)cc1 (centres undefined),fold change,[3]; [18],1 (inactive)
same,fold change,[3]; [19],0.403
same,cell count,[3]; [20],798
same,cell count,[3]; [21],796
same,z-score,[4]; [22],-0.998 (inactive)
same,z-score,[4]; [23],-2.06
same,inhibition,"[5]; at 0.5 µM, stronger effect = higher value",-25.1% (inactive) and 6.28% (inactive)
same,inhibition,"[5]; measured here: combination with BGB IC20, at 0.005 µM",7.23% and -8.63%
same,inhibition,"[5]; measured here: combination with BGB IC40, at 0.005 µM",-30.8% and -22.1%
same,inhibition,[5]; [24],-25.1% and 4.36%
same,inhibition,"[5]; measured here: combination with cisplatin, at 0.5 µM, stronger effect = higher value",-20.6% and 32.4%
same,inhibition,"[5]; measured here: combination with cisplatin, at 5 µM, stronger effect = higher value",120% and 124%
same,inhibition,"[6]; BGB combo, at 5 µM",100% and 99.9%
same,inhibition,[6]; at 0.5 µM,75.5% (inactive) and 96.4% (active)
same,inhibition,"[6]; cisplatin combo, at 5 µM",99.9% and 100%
same,inhibition,"[6]; measured here: with BGB IC20 combination, at 0.5 µM",78.8% and 94.9%
same,inhibition,"[6]; measured here: with cisplatin IC20 combination, at 0.5 µM",74% and 96.7%
same,inhibition,"[6]; single agent, at 5 µM",99.9% and 100%
same,inhibition,"[7]; BGB IC20 combo, at 0.005 µM",14.3% and 49.6%
same,inhibition,"[7]; BGB IC40 combo, at 0.005 µM",37% and 55.6%
same,inhibition,"[7]; BGB IC40 combo, at 0.05 µM",100%
same,inhibition,[7]; at 0.5 µM,-26.8% (inactive) and -23.9% (inactive)
same,inhibition,"[7]; cisplatin combo, at 0.05 µM",101% and 100%
same,inhibition,"[7]; cisplatin combo, at 0.5 µM",-24.2% and -19.9%
same,inhibition,"[7]; cisplatin combo, at 5 µM",-8.56% and -29.6%
same,inhibition,"[7]; measured here: 5 uM single agent, at 5 µM",-9.41% and -1.15%
same,inhibition,[8]; at 0.5 µM,31.4% (inactive) and 64.5% (inactive)
same,inhibition,[8]; [24],0.687% and -51.1%
same,inhibition,[8]; [25],59.4% and 79.7%
same,inhibition,[8]; [26],102% and 99%
same,inhibition,[9]; at 0.5 µM,82.9% (active) and 95.9% (active)
same,inhibition,"[9]; measured here: with BGB IC20, at 0.5 µM",84.1% and 96.2%
same,inhibition,"[9]; measured here: with BGB IC20, at 5 µM",100%
same,inhibition,"[9]; measured here: with cisplatin IC20, at 0.5 µM",80.8% and 96.9%
same,inhibition,"[9]; measured here: with cisplatin IC20, at 5 µM",99.9% and 100%
same,inhibition,"[9]; single agent, at 5 µM",100%
same,inhibition,[10]; at 0.5 µM,56.1% (inactive) and 91.8% (active)
same,inhibition,"[10]; measured here: combination with BGB at IC20, at 0.5 µM",67.8% and 88.9%
same,inhibition,"[10]; measured here: combination with cisplatin at IC20, at 0.5 µM",54.9% and 94.1%
same,inhibition,[11]; at 0.5 µM,87.7% (active) and 99.6% (active)
same,inhibition,"[11]; measured here: combo with BGB at IC20, at 0.5 µM",88.7% and 99.3%
same,inhibition,"[11]; measured here: combo with cisplatin at IC20, at 0.5 µM",91.5% and 99.7%
same,inhibition,[12]; at 0.5 µM,50% (inactive) and 83.6% (active)
same,inhibition,"[12]; measured here: inhibition with BGB combination, at 0.05 µM",-13.6% and -16.5%
same,inhibition,"[12]; measured here: inhibition with cisplatin combination, at 0.05 µM",-12.2% and -18.5%
same,inhibition,[13]; at 0.5 µM,29.8% (inactive) and 56.9% (inactive)
same,inhibition,[13]; [25],55.5% and 77.6%
same,inhibition,[13]; [26],108% and 104%
same,inhibition,[14]; at 0.5 µM,57.5% (inactive) and 76.7% (inactive)
same,inhibition,"[14]; measured here: BGB combination, at 0.5 µM",54.4% and 71.5%
same,inhibition,"[14]; measured here: BGB combination, at 5 µM",97.5% and 96%
same,inhibition,"[14]; measured here: cisplatin combination, at 0.5 µM",53% and 76.1%
same,inhibition,"[14]; measured here: cisplatin combination, at 5 µM",98.3% and 97.8%
same,inhibition,"[15]; BGB combination, concentration series, at 5 µM",117% and 113%
same,inhibition,[15]; at 0.5 µM,59% (inactive) and 95.4% (active)
same,inhibition,"[15]; cisplatin combination, concentration series, at 5 µM",117% and 111%
same,inhibition,[16],40.4% (inactive) and 94.2% (active)
same,inhibition,[16]; measured here: combo with BGB IC20,44.5% and 93.9%
same,inhibition,[16]; measured here: combo with cisplatin IC20,14.8% and 91.4%
same,inhibition,[17],25.7% (inactive) and 46.2% (inactive)

# — PubChem BioAssay
